KDM5B inhibitor – inhibitors of human KDM5B histone demethylase. Q9UGL1. KDM5B demethylase, FDH-coupled NADH fluorescence (FDH is formaldehyde dehydrogenase). Potency, µM (doses to about 57.7 µM), usual class: inhibitors. 220,000 compounds, 2.6% hits. AID 1347165; active = well fitted inhibition curve with a large enough effect; also: 0% is about no effect; nearly all actives have a fitted effect of over 70% in size
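Measured: NADH fluorescence change, 30 min, RT. System: KDM5BΔAP 200 nM final, H3K4me3 peptide, α-KG, Fe(II), ascorbate, NAD⁺ plus FDH, pH 7.5 HEPES. Compounds: titrated, 10 min pre-incubation with enzyme.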
The depositor's hits bear a star; i = inactive. This is one part of a sample in which hits are shown more often than they occur. Potency is read from the fitted curve at half-maximal effect.

SMILES	KDM5B inhibitor
COc1ccc(-c2cc3c(=O)[nH]nc(SCC(=O)N4CCCCC4)n3n2)cc1OC	i
COc1cccc(-c2[nH]ncc2CN)c1	i
CC1=C[C@@H](CN(C)CCO)[C@H](C(C)C)C[C@H]1Cc1nnc(-c2ccc(C)cc2)o1	i
O=C(CCNc1nc(Cl)nc2nc[nH]c12)NCCCO	i
COc1ccc(C2Cn3nnc(-c4nc(-c5cccc(Br)c5)no4)c3CO2)cc1 (centres undefined)	i
O=C(Cn1ccn2nc(-c3ccc(F)cc3)c(CO)c2c1=O)NCc1ccc(F)cc1F	i
CCc1noc(-c2cccn3c(CNC(=O)C4CCC4)nnc23)n1	25µM*
CCn1c(CCCOc2ccc(Cl)cc2C)n[nH]c1=S	i
O=C(NC1CCCc2ccccc21)c1csc2ccccc12 (centres undefined)	i
N#Cc1nc(/C=C/c2ccc(F)cc2)oc1N1CCCC1	i
COc1ccc(C(=O)NCC(=O)NNC(=O)CSc2ccc(C)cc2)cc1	i
CCOC(=O)N1CCC(NC(=O)C2CCN(Cc3nc(-c4ccccc4)no3)CC2)CC1	i
Cn1cnc2cc(-c3cccc4[nH]ncc34)cc(C(=O)NCc3cccnc3)c21	40µM*
COc1ccc(-c2cc3nc4c(c(=O)n3[nH]2)CN(C(=O)Cc2ccccc2)CC4)cc1	28µM*
COc1ccccc1Cn1cnc2cccnc21	i
CC1=C[C@@H](CN2CCN(c3ccccc3)CC2)[C@H](C(C)C)C[C@H]1Cc1nnc(-c2cncn2C)o1	i
COCCCNc1ncnc2c1CN(C1CCCC1)C(=O)CN2C	i
Cc1ccc2c(c1)cc1c(=O)n(CC(=O)NC3CCCCC3)nc(C)n12	i
N#Cc1cccc(NC(=O)O[C@@H]2CO[C@H]3[C@@H]2OC[C@@H]3n2nnnc2SC2CCCC2)c1	i
Cc1ccccc1-c1nnn(Cc2cc(Cl)c3c(c2)OCCCO3)n1	i
O=C1COc2ccc(-c3ccncc3)nc2CN1CCOc1ccccc1	i
CC(C)C(=O)N1Cc2ccccc2CC2(CCCN(CC3CCCCC3)C2)C1 (centres undefined)	i
Cc1ccc(CC(=O)NCc2nnc3cc(-c4nc(C(C)C)no4)ccn23)cc1	25µM*
O=C(c1cc2cc(Cl)ccc2[nH]1)N(Cc1ccccc1)Cc1ccco1	i
CN1CC(=O)N(C2CCCNC2)Cc2c(NC3CCCCC3O)ncnc21 (centres undefined)	i
SMILES	KDM5B inhibitor
Cc1ccc(-c2ccc(=O)n(CC(=O)Nc3c(C)cccc3C)n2)cc1S(=O)(=O)N1CCOCC1	i
COCc1ccccc1CNC(=O)c1sccc1C	i
O=C(Cn1nc(-c2ccccc2)c2ccccc2c1=O)N1CCOCC1	i
Cc1noc(-c2ccn3c(CNC(=O)c4ccccn4)nnc3c2)n1	i
Cc1noc(-c2ccn3c(CNC(=O)c4ccc(F)cc4Cl)nnc3c2)n1	i
CN1CCC(N[C@H]2C[C@@H](Cc3cc(C(C)(C)C)on3)C2(C)C)CC1	i
Cc1cccc(OCC(=O)N2C[C@@H](CO)[C@H](c3ccccn3)C2)c1	i
COCCNC(=O)c1ccc2c(c1)N(C)C(CC(=O)N1CCC(N)CC1)CO2 (centres undefined)	28µM*
O=C(O)COCC(=O)N[C@H]1CCN2C(=O)c3cc(-c4ccccc4F)ccc3NC(=O)[C@H]12	i
CCN(CC)c1nc2ccccc2nc1C(=O)Nc1cccc(C)c1	i
Brc1cccc(CNCCCn2ccnc2)c1	i
CC(C)(C)c1ccnc(N[C@H]2CO[C@H]3[C@@H]2OC[C@@H]3NC(=O)c2ccco2)n1	i
CC(C)CCn1c(SC(C)C)nc2c1c(=O)[nH]c(=O)n2C	i
CNC(=O)c1ccc(CN(C2CC2)S(=O)(=O)c2ccc3c(c2)CCC3)cc1	i
O=C(NCC1Cn2cccc2CN1Cc1ccccc1)c1cncc(Br)c1 (centres undefined)	28µM*
COC(=O)N/N=C/c1ccccc1OCC(=O)O	i
Cc1ccn2cc(CNC(=O)Cc3cn(C)c4ccccc34)nc2c1	i
COCCCNC(=O)C1CCCCC1	i
COc1ccc(-c2ccc3ncc(Nc4ccccc4F)n3n2)cc1OC	i
N#C/C(=C/c1ccc2c(c1)OCO2)C(=O)OCC(=O)N1CCCCC1	i
O=C(c1ccc2c(c1)OCCO2)C1CCN(C(=O)c2ccccc2)CC1	i
COc1ccccc1CN1CCc2nc(C(=O)NCc3cccc(F)c3)oc2CC1	i
COc1ccc(C(=O)NCC2(COc3cccnc3)C[C@@H](O)[C@@H](O)C2)cc1 (some centres undefined)	i
CC(C)c1cccc(C(C)C)c1NC(=O)c1ccc2c(c1)CCC2	i
COCCNC(=O)c1cc(C)nc2onc(C3CCCNC3)c12 (centres undefined)	i
SMILES	KDM5B inhibitor
O=C1CCN(S(=O)(=O)c2ccccc2)CCCN(Cc2ccccc2)CCN1	i
CN1CCN(CC(=O)C(C#N)c2ccccc2)CC1 (centres undefined)	i
O=C(NCCOc1ccccc1)c1cnc2n1CCN(CC1CCOCC1)CC2	i
O=C(NC1CCCCC1)c1ccc2c(c1)N(Cc1ccccc1)C(=O)c1ccccc1S2	i
CCC(C)Nc1ccc2nncn2n1 (centres undefined)	28µM*
CC(=O)Nc1ccc(CN2CCn3c(nnc3-c3ccncc3)C2)cc1	i
Cn1c2c(c3ccccc31)CN(C(=O)Nc1ccc(Cl)cc1Cl)CC2	22µM*
COc1ccc(C(C)=O)cc1Br	i
COc1cccc(Nc2ncc(-c3c(C)noc3C)c3c2OCC3)c1	35µM*
c1cn(CCCNCC2CCCCC2)cn1	i
COC(=O)c1ccc(C2C(C(C)=O)C(=O)CC(C)(O)C2C(C)=O)cc1 (centres undefined)	i
O=C(COc1ccccc1)N1CCC2(CC1)CN(c1ncccn1)CC2CO (centres undefined)	22µM*
O=C(O)/C=C/c1ccc(Br)cc1	i
Cc1ccccc1OCC(=O)N1CCC(c2nc3ccccc3s2)CC1	i
Cc1cccc(-c2ccc(C=O)cc2)c1	45µM*
CCOC(=O)N1CCN(c2nc(C)c3c(n2)CC(c2ccc(Cl)cc2)CC3=O)CC1 (centres undefined)	i
Cn1ccnc1SCC(=O)Nc1sc2c(c1C#N)CCC2	i
O=C(c1ccc2nc(-c3ccccc3)cn2c1)N1C[C@@H]2CCC[C@H]1C2	22µM*
Cc1ccc(SCCNC(=O)c2ccc3c(c2)OCCCO3)cc1	i
Cc1cc(C(=O)N[C@H]2CCOC[C@H]2C2CCOCC2)cc(C)n1	i
CCCC1c2nccn2CCCN1C(=O)c1cnco1 (centres undefined)	i

Compound activity: PubChem BioAssay, National Center for Advancing Translational Sciences (NCATS)
